The source made the active and inactive calls. The calls were made as follows: active = hit-call score of the fitted dose curve at least 0.9, where 1 is the maximum; inactive = score below 0.9.
Experiment: BSK_3C_uPAR: BioMAP Diversity Plus: 3C Assay for Urokinase-type plasminogen activator receptor (uPAR) Biomarker Activity (AID 2282998)
Conditions: BioMAP 3C HUVEC, uPAR biomarker ELISA; actives raise or lower the signal
Procedure, shortened: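 ELISA readout of uPAR on human vascular endothelium (umbilical vein primary cells), taken 24 h after chemical dosing. Increases and decreases are both fitted relative to DMSO vehicle.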

Row | SMILES | outcome | AC50
1 | CCCCCCCC(=O)OC | inactive | 
2 | CN(C)CCCN(C)CCCN(C)C | inactive | 
3 | CCCCC(CC)COP(=O)(OCC(CC)CCCC)OCC(CC)CCCC (stereo not drawn) |  | 12.5 µM (active)
4 | CCC(C)N(C)C(=O)c1cc2ccccc2c(-c2ccccc2Cl)n1 (stereo not drawn) | inactive | 
5 | O=C(O)c1cccnc1 | inactive | 
6 | CN(C)CCCN1c2ccccc2Sc2ccc(Cl)cc21 |  | 25.1 µM (active)
7 | CCCCCCCCCCCCCCCCO | inactive | 
8 | CCOCCOCCO | inactive | 
9 | C=CCc1ccc(OC)c(OC)c1 | inactive | 
10 | CC1(C)C(=O)NC(=O)N1CO | inactive | 
11 | COC(=O)CCCC(=O)OC | inactive | 
12 | CCCCC(CC)CO (stereo not drawn) | inactive | 
13 | CO[C@@H]1COCC[C@@H]1N[C@@H]1CC[C@@](C(=O)N2CCc3ncc(C(F)(F)F)cc3C2)(C(C)C)C1 | inactive | 
14 | CC(=O)OC1CC(C)OC(C)O1 (stereo not drawn) | inactive | 
15 | N[C@@H](Cc1c[nH]c2ccccc12)C(=O)O | inactive | 
16 | Cc1ccc(C(C)(C)C)c(O)c1 |  | 32.6 µM (active)
17 | c1ccc2occc2c1 | inactive | 
18 | Cc1occc(=O)c1O | inactive | 
19 | CN(C)C(=O)NC1(c2ccccc2)CCN(CCC[C@]2(c3ccc(Cl)c(Cl)c3)CCCN(C(=O)c3ccccc3)C2)CC1 | inactive | 
20 | CC(=O)S[C@H](C(=O)N[C@H]1Cc2ccccc2[C@H]2CCC[C@@H](C(=O)O)N2C1=O)C(C)C | inactive | 
21 | COC(=O)CCC(=O)OC | inactive | 
22 | CCCCCCC(C=O)=Cc1ccccc1 |  | 36.6 µM (active)
23 | NC=O | inactive | 
24 | CCCCOC(=O)CCCCC(=O)OCCCC | inactive | 
25 | CC(=O)O[C@]1(C(C)=O)CC[C@H]2[C@@H]3C=C(Cl)C4=CC(=O)[C@@H]5C[C@@H]5[C@]4(C)[C@H]3CC[C@@]21C | inactive | 
26 | Nc1nc(Cl)nc2c1ncn2[C@H]1C[C@H](O)[C@@H](CO)O1 | inactive | 
27 | Oc1ccc(O)cc1 | inactive | 
28 | CCN(CC)CCOc1ccc(C(=C(Cl)c2ccccc2)c2ccccc2)cc1 |  | 6.51 µM (active)
29 | O=C1CCCCC1 | inactive | 

Experiment: BSK_3C_VCAM1: BioMAP Diversity Plus: 3C Assay for Vascular cell adhesion molecule 1 (VCAM1) Biomarker Activity (AID 2282999)
Conditions: BioMAP 3C HUVEC, VCAM1 ELISA, cytokine-stimulated; actives raise or lower the signal
Procedure, shortened: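 Human umbilical vein endothelial cells (3C system), biomarker read by ELISA 24 h after dosing; bidirectional fit against DMSO baseline. Cytotoxicity tracked by SRB total-protein staining in parallel cultures at biomarker time.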

Row | SMILES | outcome | AC50
30 | CCCCCCCC(=O)OC | inactive | 
31 | CN(C)CCCN(C)CCCN(C)C | inactive | 
32 | CCCCC(CC)COP(=O)(OCC(CC)CCCC)OCC(CC)CCCC (stereo not drawn) |  | 20 µM (active)
33 | CCC(C)N(C)C(=O)c1cc2ccccc2c(-c2ccccc2Cl)n1 (stereo not drawn) | inactive | 
34 | O=C(O)c1cccnc1 | inactive | 
35 | CN(C)CCCN1c2ccccc2Sc2ccc(Cl)cc21 |  | 36.8 µM (active)
36 | CCCCCCCCCCCCCCCCO | inactive | 
37 | CCOCCOCCO | inactive | 
38 | C=CCc1ccc(OC)c(OC)c1 | inactive | 
39 | CC1(C)C(=O)NC(=O)N1CO | inactive | 
40 | COC(=O)CCCC(=O)OC | inactive | 
41 | CCCCC(CC)CO (stereo not drawn) | inactive | 
42 | CO[C@@H]1COCC[C@@H]1N[C@@H]1CC[C@@](C(=O)N2CCc3ncc(C(F)(F)F)cc3C2)(C(C)C)C1 | inactive | 
43 | CC(=O)OC1CC(C)OC(C)O1 (stereo not drawn) | inactive | 
44 | N[C@@H](Cc1c[nH]c2ccccc12)C(=O)O | inactive | 
45 | Cc1ccc(C(C)(C)C)c(O)c1 |  | 34.6 µM (active)
46 | c1ccc2occc2c1 | inactive | 
47 | Cc1occc(=O)c1O | inactive | 
48 | CN(C)C(=O)NC1(c2ccccc2)CCN(CCC[C@]2(c3ccc(Cl)c(Cl)c3)CCCN(C(=O)c3ccccc3)C2)CC1 | inactive | 
49 | CC(=O)S[C@H](C(=O)N[C@H]1Cc2ccccc2[C@H]2CCC[C@@H](C(=O)O)N2C1=O)C(C)C | inactive | 
50 | COC(=O)CCC(=O)OC | inactive | 
51 | CCCCCCC(C=O)=Cc1ccccc1 |  | 35.6 µM (active)
52 | NC=O | inactive | 
53 | CCCCOC(=O)CCCCC(=O)OCCCC | inactive | 
54 | CC(=O)O[C@]1(C(C)=O)CC[C@H]2[C@@H]3C=C(Cl)C4=CC(=O)[C@@H]5C[C@@H]5[C@]4(C)[C@H]3CC[C@@]21C | inactive | 
55 | Nc1nc(Cl)nc2c1ncn2[C@H]1C[C@H](O)[C@@H](CO)O1 | inactive | 
56 | Oc1ccc(O)cc1 |  | 15.6 µM (active)
57 | CCN(CC)CCOc1ccc(C(=C(Cl)c2ccccc2)c2ccccc2)cc1 |  | 13.8 µM (active)
58 | O=C1CCCCC1 | inactive | 
